Screening results as filed in PubChem.
Calb biofilm kill = kills Candida albicans biofilms; C. albicans biofilm + clotrimazole, Alamar Blue; inhibition, % at 6 µM; actives 0.14% (n = 85,000); AID 834;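 active = inhibition above 20%; inactive = inhibition below 20%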;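 note: preformed 24 hr biofilms exposed to compound for 48 hr; 0% = biofilm without compound and 100% = blank killed by clotrimazole plus chlorhexidine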
HePTP inhibitor = human HePTP phosphatase inhibition; P35236; inhibition, % at 20 µM; actives 0.64% (n = 110,000); recombinant HePTP phosphatase activity, OD absorbance; in the data active = inhibition above about 50%;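 note: plate controls were vehicle for no effect and reference inhibitor for full effect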
D1 allo mod = allosteric modulators of human D1 dopamine receptor; P21728; HEK293 D1, CRE-luciferase, dopamine EC30 potentiation; actives deviate in either direction; B-score at 10 µM; actives 5.9% (n = 58,000); AID 641;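 active = luminescence count or its row- and column-corrected plate score outside the 99.7% band of the plate's sample wells, on either side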
Target sequence (P21728 whole entry, looked up): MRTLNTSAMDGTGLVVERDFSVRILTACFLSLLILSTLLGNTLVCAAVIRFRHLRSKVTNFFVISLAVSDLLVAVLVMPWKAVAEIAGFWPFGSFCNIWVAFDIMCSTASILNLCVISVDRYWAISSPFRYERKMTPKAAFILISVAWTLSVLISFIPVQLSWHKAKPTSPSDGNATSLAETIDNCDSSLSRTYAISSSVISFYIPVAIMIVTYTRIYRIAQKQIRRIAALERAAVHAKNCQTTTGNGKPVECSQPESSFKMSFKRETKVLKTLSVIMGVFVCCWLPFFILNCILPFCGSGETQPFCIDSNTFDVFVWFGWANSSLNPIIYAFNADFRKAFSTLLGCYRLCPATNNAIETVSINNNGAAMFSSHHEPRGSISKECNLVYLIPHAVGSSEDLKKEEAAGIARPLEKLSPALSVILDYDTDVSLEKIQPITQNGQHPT
TNAP act mid DEA = activators of human TNAP at intermediate phosphate acceptor; 64,000 tested, under 10 active; purified TNAP, CDP-star luminescence, 100 mM DEA, 30 min; active compounds read high; scale: 0 levamisole-inhibited, 1 vehicle-only enzyme; P05186; activation factor at 20 µM;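 active = activation factor of at least 2 at 20 µM, relative to controls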
DAT uptake mod = modulates human dopamine transporter uptake under cocaine; Q01959; AID 449768; B-score at 10 µM; actives 1.3% (n = 110,000); LLC-PK1 hDAT cells, [14C]-dopamine uptake with cocaine IC80; actives deviate in either direction;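 active = Z score or B-score, a plate-position-corrected score, falls beyond the plate's 99.7% confidence bounds, in either direction; inactive = both scores lie inside the 99.7% bounds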;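 note: scored against the spread of the other compound wells on the same plate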
PLAP act = human PLAP activation. actives 1.2% (n = 96,000). activation fold at 20 µM. purified PLAP enzyme, luminescent substrate read-out; active compounds read high; in the data active = activation fold above about 2
An asterisk follows results filed as active; nt = not tested or not shown. This is one part of a sample in which hits are shown more often than they occur.

SMILES	Calb biofilm kill	HePTP inhibitor	D1 allo mod	TNAP act mid DEA	DAT uptake mod	PLAP act
CCCN1CCN(CCCNC(=O)c2cc3c(=O)n(C)c4ccccc4c3n2C)CC1	13.0	-4.3	-0.00638	1	-0.31	1.5
CCC1CCCCN1CCCNC(=O)c1cn(CC(C)C)c(=O)c2cc(OC)c(OC)cc12 (stereo not drawn)	8.1	5.7	-0.524	1	-7.21*	2*
CN(CCc1ccccn1)c1ncnc2[nH]ncc12	-2.3	-3.4	-0.0838	1	-1.42	2.1*
Cc1cccc(NC(=S)NNC(=O)CC(C)O)c1C (stereo not drawn)	nt	nt	nt	nt	-0.705	2*
O=C(CC(c1ccccc1)c1ccccc1O)NCCN1CCOCC1 (stereo not drawn)	5.3	4.4	0.0247	1	-7.82*	1.1
O=C(CN(C(=O)Cn1nnc(-c2cccs2)n1)c1ccc2c(c1)OCCO2)NCc1ccccc1	6.5	nt	nt	nt	-1.28	2.1*
CCCCN(C)C(=O)C1CCC(=O)N(c2cc(OC)c(OC)c(OC)c2)C1c1ccc(OC)cc1 (stereo not drawn)	4.6	10.6	-0.856	0.9	-8.44*	nt
CCc1ccc(/C=N\N2CCN(c3ccc(C)cc3)CC2)cc1	nt	6.5	nt	nt	nt	nt
O=C(/C=C\c1ccccc1)Nc1ccc2nn(-c3ccc(F)cc3)nc2c1	nt	60.8*	nt	nt	nt	nt
Cc1nnc2sc(-c3csc4c3CCCC4)nn12	4.2	3.7	0.987	0.9	3.36*	0.9
O=c1ccc(-c2ccccc2)n[nH]1	-4.4	nt	nt	nt	-0.00987	0.9
CC(=O)NC(c1ccco1)c1ccc2cccnc2c1O (stereo not drawn)	-0.1	2.5	1.25	1.1	-0.794	2.7*
Cc1cc(OCC(=O)Nc2ccc([N+](=O)[O-])cc2)cc(C)c1Cl	nt	-7.1	nt	nt	nt	nt
COCCNc1nc(C(C)(C)C)nc2c1nnn2Cc1ccccc1Cl	-0.5	-0.5	0.289	0.9	0.566	0.7
CC(=O)SCC[N+](C)(C)C	nt	nt	nt	nt	-0.22	nt
Cn1c(C(=O)N2CCN(C(=O)c3ccco3)CC2)cc2c(=O)n(C)c3ccccc3c21	2.7	3.7	0.386	1	2.18*	1.5
O=C1C=C(c2ccccc2)OC2(CCCC2)O1	3.6	4.0	3.16	0.9	0.294	1
CCOC(=O)C(C)Sc1nc2c(c(=O)[nH]c(=O)n2C)n1CCc1ccccc1 (stereo not drawn)	2.1	-3.4	5.61*	0.9	-0.00665	0.9
COc1ccccc1NC(=O)c1sc2ncn(Cc3ccccc3C)c(=O)c2c1C	nt	nt	nt	nt	0.458	1
CCCCCCNC(=O)c1ccc(F)cc1	nt	-11.2	nt	nt	nt	nt
CC(=O)Nc1nc(SCCCc2ccccc2)n[nH]1	-0.1	8.7	0.692	1.1	-0.083	2.4*
CCCc1cc(-c2n[nH]c(C(=O)OCC)c2-c2cscn2)c(O)cc1O	6.5	nt	nt	nt	0.00288	2.1*
COc1ccc(CSc2nnc(C)s2)cc1F	nt	-23.7	nt	nt	nt	nt
COc1ccc(NC(=O)CSC2=C(C#N)C(c3ccco3)C3=C(CCCC3=O)N2)c(OC)c1 (stereo not drawn)	-3.6	5.6	-2.26	0.9	-2.66*	1.8
O=C(Nc1ccc(S(=O)(=O)N2CCc3ccccc32)cc1)c1ccc(F)cc1	nt	3.2	nt	nt	nt	nt
SMILES	Calb biofilm kill	HePTP inhibitor	D1 allo mod	TNAP act mid DEA	DAT uptake mod	PLAP act
O=C1NC(=S)N/C1=C/c1ccc(N2CCOCC2)cc1	nt	-17.1	nt	nt	nt	nt
CC(C)NC(=O)CSc1nc2ccccc2[nH]1	nt	1.5	nt	nt	nt	nt
CCOCCn1c(SCCc2ccccc2)nc2c1c(=O)[nH]c(=O)n2C	14.8	-14.8	0.508	1	-0.00814	1.1
OCCSc1ncnc2c1oc1ccccc12	nt	1.7	2.46	0.9	0.0418	1
Cc1ccc(SCc2nc(-c3ccccc3)no2)cc1	4.8	-6.4	-0.0272	0.8	-0.487	0.8
CN1CCN(S(=O)(=O)c2ccc(Sc3nnc(-c4cccs4)n3-c3ccccc3)nc2)CC1	6.2	5.7	-4.06*	0.8	0.541	1.5
COc1ccc2nc(SCc3nc(N)nc(Nc4ccccc4)n3)[nH]c2c1	5.1	7.7	3.41	1	3.17	2.5*
Cc1cc(C)n2cc(CSc3nc4cc(Cl)ccc4o3)nc2n1	3.2	5.2	2.13	0.9	4.04*	1.5
O=C(NCCCN1CCN(c2ccc(F)cc2)CC1)c1cccc(N2CCCC2=O)c1	2.7	-19.6	-6.09*	0.9	-0.802	1.5
NC(=O)c1sc2nc3c(c(-c4cccnc4)c2c1N)CCC3	4.6	nt	nt	nt	-9.05*	nt
Cc1ccc(NC(=S)NNC(=O)CCn2cc(C)cn2)cc1	nt	nt	nt	nt	-0.0174	2.4*
Cc1ccc(/C=N/NC(=O)CN(c2cccc(C(F)(F)F)c2)S(=O)(=O)c2ccccc2)c(C)c1C	nt	5.0	nt	nt	nt	nt
O=C(NNC(=O)C1CCCO1)c1ccccc1Cl (stereo not drawn)	nt	nt	nt	nt	0.442	2*
Cc1ccc(S(=O)(=O)NCCNC(=O)N2CCOCC2)cc1	5.0	2.9	0.212	1	1.49	0.9
Oc1ccc(/C=N/N2CCN(Cc3ccc(Cl)cc3)CC2)cc1O	nt	5.9	nt	nt	nt	nt
CCN(CC)S(=O)(=O)c1ccc(NC(=O)C(C)N(c2ccccc2)S(C)(=O)=O)cc1 (stereo not drawn)	2.3	nt	nt	nt	2.53*	nt
COc1ccc(C(=O)NC(=S)N2CCC(C)CC2)cc1	5.7	nt	nt	nt	-7.89*	1.1
N#CCC1c2ccccc2CCN1C(=O)Nc1ccc(Cl)cc1 (stereo not drawn)	nt	nt	nt	nt	-3.17*	0.8
Nc1nonc1N=Cc1ccccc1O	nt	-11.8	nt	nt	nt	nt
O=C(/C=C/c1ccco1)Nc1ccc(N2CCOCC2)cc1	nt	1.2	nt	nt	nt	nt
COc1ccc(CC(=O)Nc2ccc(S(=O)(=O)Nc3nccc(C)n3)cc2)cc1	3.3	nt	nt	nt	0.0799	2.1*
CC(=O)c1ccc(NC(=O)Nc2cccc(Cl)c2)cc1	3.6	nt	nt	nt	-3.89*	0.9
Cc1ccc(C(=O)NNC(=S)NC(=O)COc2ccccc2)cc1	nt	nt	nt	nt	0.0189	1.5
N/C(COc1ccc(F)cc1)=N\NC(=O)c1cccnc1Oc1ccccc1	14.5	nt	nt	nt	-0.18	2*
Cn1c(=O)cc(OCC(=O)NCCCN2CCN(c3cccc(Cl)c3)CC2)c2ccccc21	-9.9	18.3	-5.26*	0.9	-0.249	1.3
O=C(Cn1nc(C(F)F)cc1C(F)F)NNC(=S)Nc1ccc(F)cc1	nt	nt	nt	nt	-0.808	2.4*
NC(=O)c1sc2nc3c(c(-c4cccs4)c2c1N)CCCCC3	5.8	nt	nt	nt	nt	1
CCCn1nnc(NC(=O)COc2cc(C)ccc2C(C)C)n1	5.2	18.4	-0.00119	0.9	-8.89*	1.1
